According to PubChem BioAssay (NCI):
The panel holds about 79,000 compounds, 15% with a hit somewhere; the sample as a whole holds those more often. The source made the active and inactive calls. Cut-off read from the data, not from the text of the source: active = growth inhibition above about 70%; inactive = the rest.

Legend:
[1] = NCI Yeast Anticancer Drug Screen. Data for the rad52 strain (AID 147);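 note: 0% = growth of vehicle-treated control cultures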; details: S. cerevisiae rad52 mutant growth inhibition, hits give high values
How it was run: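 Inhibition of yeast growth, referenced to vehicle controls, was the measured output for a strain with defective DNA damage repair.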

[2] = NCI Yeast Anticancer Drug Screen. Data for the wt1 strain (AID 149);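 note: 0% = growth of vehicle-treated wt1 cultures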; details: S. cerevisiae wt1 strain (SPY 50644) growth inhibition, hits give high values
How it was run: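 Vehicle-normalised growth inhibition; strain wt1; compound exposure.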

[3] = NCI Yeast Anticancer Drug Screen. Data for the rad50EPP+ strain (AID 151);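 note: 0% = growth of vehicle-treated control cultures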; details: S. cerevisiae rad50 mutant strain, hits give high values
How it was run: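 Genetically defined yeast (rad50EPP+, DNA damage repair alteration) is grown with compound, and inhibition of growth is expressed relative to vehicle-treated controls.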

[4] = NCI Yeast Anticancer Drug Screen. Data for the mgt1 strain (AID 153); details: S. cerevisiae mgt1 mutant growth inhibition, hits give high values
How it was run: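 In the mgt1 strain, test compounds were added and growth inhibition was determined relative to vehicle-treated controls.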

[5] = NCI Yeast Anticancer Drug Screen. Data for the rad50 strain (AID 155);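 note: 0% = growth of vehicle-only cultures of the same strain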; details: S. cerevisiae rad50 strain growth inhibition, hits give high values
How it was run: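 A DNA repair-deficient yeast mutant serves as the test organism; compound-induced growth inhibition is calculated against vehicle-treated cells.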

[6] = NCI Yeast Anticancer Drug Screen. Data for the mec2-1 strain (AID 157); details: S. cerevisiae mec2-1 strain, hits give high values
How it was run: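 Each compound was tested on mec2-1 yeast, a strain altered in DNA damage repair or cell cycle control. Growth inhibition is reported relative to vehicle.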

[7] = NCI Yeast Anticancer Drug Screen. Data for the rad14 strain (AID 159);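 note: 0% = growth of vehicle-treated control cultures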; details: S. cerevisiae rad14 strain growth inhibition, hits give high values
How it was run: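 Vehicle-treated cultures served as the baseline for growth inhibition of a DNA repair-mutant yeast strain exposed to each compound.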

[8] = NCI Yeast Anticancer Drug Screen. Data for the sgs1 mgt1 strain (AID 161);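 note: 0% = growth of cultures given vehicle only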; details: S. cerevisiae sgs1 mgt1 strain, hits give high values
How it was run: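 Genetically altered yeast, compound exposure, growth inhibition relative to vehicle.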

[9] = NCI Yeast Anticancer Drug Screen. Data for the CLN2oe strain (AID 163);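 note: 0% = growth of vehicle-only control cultures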; details: S. cerevisiae CLN2oe strain, hits give high values
How it was run: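 First, the altered yeast strain was treated with each compound; second, its growth was measured; finally, inhibition was derived by comparison with vehicle controls.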

[10] = NCI Yeast Anticancer Drug Screen. Data for the cln2 rad14 strain (AID 165);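 note: 0% = growth equal to vehicle treated cultures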; details: S. cerevisiae cln2 rad14 strain, hits give high values
How it was run: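 Test compounds were added to cln2 rad14 yeast cultures; inhibition of growth was then determined by comparison with vehicle treatment.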

[11] = NCI Yeast Anticancer Drug Screen. Data for the bub3 strain (AID 167); details: S. cerevisiae bub3 mutant strain, hits give high values
How it was run: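 Inhibition values come from growth of compound-treated mutant yeast normalised to vehicle-treated controls.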

[12] = NCI Yeast Anticancer Drug Screen. Data for the wt2 strain (AID 169);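 note: 0% = growth of vehicle-treated yeast cultures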; details: S. cerevisiae wt2 strain growth inhibition, hits give high values
How it was run: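 The panel's yeast strains carry defined changes in DNA repair or cell cycle genes. Each strain is grown with compound, and growth loss is scored relative to vehicle.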

[13] = NCI Yeast Anticancer Drug Screen. Data for the mlh1 strain (AID 171);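 note: 0% = growth of vehicle-treated control cultures of the same strain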; details: S. cerevisiae mlh1 strain growth inhibition, hits give high values
How it was run: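 Inhibition values reflect reduced yeast growth in the presence of compound, referenced to vehicle controls, using a strain chosen for its alteration in DNA repair or cell cycle control.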

[14] = NCI Yeast Anticancer Drug Screen. Data for the sgs1 strain (AID 173);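 note: 0% = growth of vehicle-only control cultures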; details: S. cerevisiae sgs1 mutant, hits give high values
How it was run: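 Vehicle-treated cultures served as reference for growth inhibition of a yeast strain altered in DNA damage repair or cell cycle control after compound exposure.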

[15] = NCI Yeast Anticancer Drug Screen. Data for the mlh1 rad18 strain (AID 175); details: S. cerevisiae mlh1 rad18 strain growth inhibition, hits give high values
How it was run: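 Inhibition values reflect reduced growth of mutant yeast versus vehicle-treated controls following compound exposure; the mutations affect DNA damage repair.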

[16] = NCI Yeast Anticancer Drug Screen. Data for the rad18 strain (AID 177); details: S. cerevisiae rad18 mutant growth inhibition, hits give high values
How it was run: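 Steps: expose repair-mutant yeast to compound; measure growth; express as inhibition relative to vehicle control.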

[17] = at 5.0 µM (retest, dose inferred, filed as 0.5)
[18] = at 50.0 µM (retest, dose inferred, filed as 5.0)

Measured: growth inhibition

N#CC1OB(O)c2ccccc21 (stereo unspecified)
active: [5]; [18] 81%
inactive: [1]; at 1.2 µM -9% | [1]; at 3.7 µM -6% | [1]; at 11.0 µM -5% | [1]; at 33.0 µM -5% | [1]; at 100.0 µM 3% | [2]; at 1.2 µM -5% | [2]; at 3.7 µM -4% | [2]; at 11.0 µM -5% | [2]; at 33.0 µM -4% | [2]; at 100.0 µM 0% | [3]; at 1.2 µM -2% | [3]; at 3.7 µM 4% | [3]; at 11.0 µM 4% | [3]; at 33.0 µM 17% | [3]; at 100.0 µM 26% | [4]; at 1.2 µM -7% | [4]; at 3.7 µM -4% | [4]; at 11.0 µM -2% | [4]; at 33.0 µM 0% | [4]; at 100.0 µM -3% | [5]; at 1.2 µM -13% | [5]; at 3.7 µM -10% | [5]; [17] -126% | [5]; at 11.0 µM 4% | [5]; at 33.0 µM 10% | [5]; at 50.0 µM 58.2% | [5]; at 100.0 µM 11% | [6]; at 1.2 µM 1% | [6]; at 3.7 µM 0% | [6]; [17] -51% | [6]; at 11.0 µM 3% | [6]; at 33.0 µM 1% | [6]; [18] -27% | [6]; at 50.0 µM 27.9% | [6]; at 100.0 µM -7% | [7]; at 1.2 µM -3% | [7]; at 3.7 µM 0% | [7]; at 11.0 µM -2% | [7]; at 33.0 µM -2% | [7]; at 100.0 µM 1% | [8]; [17] -61% | [8]; [18] -2% | [8]; at 50.0 µM 27.1% | [9]; at 1.2 µM 0% | [9]; at 3.7 µM -2% | [9]; at 11.0 µM 1% | [9]; at 33.0 µM -7% | [9]; at 100.0 µM -2% | [10]; [17] -57% | [10]; [18] -42% | [10]; at 50.0 µM 21% | [11]; at 1.2 µM -11% | [11]; at 3.7 µM -10% | [11]; [17] -64% | [11]; at 11.0 µM -6% | [11]; at 33.0 µM -10% | [11]; [18] -36% | [11]; at 50.0 µM 69.7% | [11]; at 100.0 µM -4% | [12]; at 1.2 µM 0% | [12]; at 3.7 µM 0% | [12]; at 11.0 µM -1% | [12]; at 33.0 µM -2% | [12]; at 100.0 µM -2% | [13]; at 1.2 µM 7% | [13]; at 3.7 µM -5% | [13]; at 11.0 µM -6% | [13]; at 33.0 µM -6% | [13]; at 100.0 µM -7% | [14]; at 1.2 µM 1% | [14]; at 3.7 µM 1% | [14]; at 11.0 µM 2% | [14]; at 33.0 µM 1% | [14]; at 100.0 µM 1% | [15]; [17] -115% | [15]; [18] 7% | [15]; at 50.0 µM 60.9% | [16]; at 1.2 µM -4% | [16]; at 3.7 µM -1% | [16]; at 11.0 µM 1% | [16]; at 33.0 µM 2% | [16]; at 100.0 µM 6%

CN(C)CC1=Nc2cccc3cccc(c23)N1
inactive: [1]; at 1.2 µM -4% | [1]; at 3.7 µM -6% | [1]; at 11.0 µM -10% | [1]; at 33.0 µM 2% | [1]; at 100.0 µM 60% | [2]; at 1.2 µM 2% | [2]; at 3.7 µM -5% | [2]; at 11.0 µM -6% | [2]; at 33.0 µM -4% | [2]; at 100.0 µM 21% | [3]; at 1.2 µM -2% | [3]; at 3.7 µM -3% | [3]; at 11.0 µM -2% | [3]; at 33.0 µM -8% | [3]; at 100.0 µM 13% | [4]; at 1.2 µM -9% | [4]; at 3.7 µM -1% | [4]; at 11.0 µM -7% | [4]; at 33.0 µM 9% | [5]; at 1.2 µM -7% | [5]; at 3.7 µM 1% | [5]; [17] -17% | [5]; at 11.0 µM 4% | [5]; at 33.0 µM 51% | [5]; [18] 30% | [6]; at 1.2 µM -3% | [6]; at 3.7 µM -3% | [6]; [17] -12% | [6]; at 11.0 µM -5% | [6]; at 33.0 µM 3% | [6]; [18] 17% | [7]; at 1.2 µM -2% | [7]; at 3.7 µM 0% | [7]; at 11.0 µM 1% | [7]; at 33.0 µM 51% | [8]; [17] -21% | [8]; [18] 41% | [9]; at 1.2 µM -4% | [9]; at 3.7 µM -8% | [9]; at 11.0 µM 5% | [9]; at 33.0 µM 3% | [9]; at 100.0 µM 61% | [10]; [17] -39% | [10]; [18] -16% | [10]; at 50.0 µM 6.8% | [11]; at 1.2 µM -5% | [11]; at 3.7 µM -4% | [11]; [17] -26% | [11]; at 11.0 µM -3% | [11]; at 33.0 µM 17% | [11]; [18] 58% | [12]; at 1.2 µM -2% | [12]; at 3.7 µM -5% | [12]; at 11.0 µM -6% | [12]; at 33.0 µM 10% | [12]; at 100.0 µM 64% | [13]; at 1.2 µM 0% | [13]; at 3.7 µM -12% | [13]; at 11.0 µM -5% | [13]; at 33.0 µM 24% | [14]; at 1.2 µM -1% | [14]; at 3.7 µM -5% | [14]; at 11.0 µM -5% | [14]; at 33.0 µM 7% | [14]; at 100.0 µM 68% | [15]; [17] -32% | [15]; [18] 46% | [16]; at 1.2 µM -3% | [16]; at 3.7 µM -20% | [16]; at 11.0 µM -14% | [16]; at 33.0 µM 1%
active: [4]; at 100.0 µM 87% | [5]; at 50.0 µM 90.8% | [5]; at 100.0 µM 79% | [6]; at 50.0 µM 87.4% | [6]; at 100.0 µM 85% | [7]; at 100.0 µM 88% | [8]; at 50.0 µM 88.6% | [11]; at 50.0 µM 90% | [11]; at 100.0 µM 85% | [13]; at 100.0 µM 87% | [15]; at 50.0 µM 90.2% | [16]; at 100.0 µM 70%
